# Measurements as given in the supplement of paper PMC10849652.
# Targets with a hit are over-represented here; the source holds about 7,900 in all. About 0.6% of all pairs of compound and target were hits. Values without a mark were called inactive.
# Experiments:
# Test in all cases: log2 fold change, soluble protein after heating vs DMSO (PISA); higher = thermal stabilisation; K562 cells, 10 uM, 30 min; active = over 0.2 and 3.5 SD of the protein, either way, in both replicates (recomputed)
# [1] = compound: CN1CCN(CCOc2cc(OC3CCOCC3)c3c(Nc4c(Cl)ccc5c4OCO5)ncnc3c2)CC1 [saracatinib]
# Summary of the method: (§1)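 K562 cells at 2×10^6 cells/mL were exposed to 10 μM compound for 30 min, then aliquots were heated for 3 min across 48°C-58°C, pooled, and extracted in PBS containing 0.5% NP-40 at 4°C. The supernatant after 21,000xg for 90 min was taken as soluble protein and measured by TMTpro 16plex LC-MS/MS with channel sums equalised. Thermal stability is reported relative to control samples, with values from duplicates. Fold changes are given on a log2 scale.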
# [2] = compound: CN1CCN(c2nc(C3=C(c4c[nH]c5ccccc45)C(=O)NC3=O)c3ccccc3n2)CC1 [sotrastaurin]
# Summary of the method: as §1
# [3] = compound: CN1CC[C@H](c2c(O)cc(O)c3c(=O)cc(-c4ccccc4Cl)oc23)[C@H](O)C1 [alvocidib]
# Summary of the method: as §1
# [4] = compound: CN1CCc2c(c3ccccc3n2Cc2ccc(C(=O)NO)cc2)C1 [Tubastatin A]
# Summary of the method: as §1
# [5] = compound: CNC(=O)c1ccc(Nc2ncc(C(F)(F)F)c(NCc3nccnc3N(C)S(C)(=O)=O)n2)cc1 [defactinib]
# Summary of the method: as §1
# [6] = compound: CNCc1ccc(-c2[nH]c3cc(F)cc4c3c2CCNC4=O)cc1 [rucaparib]
# Summary of the method: as §1
# [7] = compound: CNc1nc(-c2ccc3c(N)n[nH]c3c2)cc(N2C[C@@H](C(=O)NC3CCCCC3)CC[C@H]2C)n1
# Summary of the method: as §1
# [8] = compound: COC(=O)N[C@@H](C)CNc1nccc(-c2cn(C(C)C)nc2-c2cc(Cl)cc(NS(C)(=O)=O)c2F)n1 [encorafenib]
# Summary of the method: as §1
# [9] = compound: COC(=O)[C@H](CCSC)NC(=O)C1=C(C=C(C=C1)NC[C@H](CS)N)C2=CC=CC=C2
# Summary of the method: as §1
# [10] = compound: CNC(=O)C1=CC=CC=C1NC2=NC(=NC=C2Cl)NC3=C(C=C(C=C3)N4CCOCC4)OC
# Summary of the method: as §1
# Sequence of UniProt Q5VYK3 (Q5VYK3 whole entry, looked up): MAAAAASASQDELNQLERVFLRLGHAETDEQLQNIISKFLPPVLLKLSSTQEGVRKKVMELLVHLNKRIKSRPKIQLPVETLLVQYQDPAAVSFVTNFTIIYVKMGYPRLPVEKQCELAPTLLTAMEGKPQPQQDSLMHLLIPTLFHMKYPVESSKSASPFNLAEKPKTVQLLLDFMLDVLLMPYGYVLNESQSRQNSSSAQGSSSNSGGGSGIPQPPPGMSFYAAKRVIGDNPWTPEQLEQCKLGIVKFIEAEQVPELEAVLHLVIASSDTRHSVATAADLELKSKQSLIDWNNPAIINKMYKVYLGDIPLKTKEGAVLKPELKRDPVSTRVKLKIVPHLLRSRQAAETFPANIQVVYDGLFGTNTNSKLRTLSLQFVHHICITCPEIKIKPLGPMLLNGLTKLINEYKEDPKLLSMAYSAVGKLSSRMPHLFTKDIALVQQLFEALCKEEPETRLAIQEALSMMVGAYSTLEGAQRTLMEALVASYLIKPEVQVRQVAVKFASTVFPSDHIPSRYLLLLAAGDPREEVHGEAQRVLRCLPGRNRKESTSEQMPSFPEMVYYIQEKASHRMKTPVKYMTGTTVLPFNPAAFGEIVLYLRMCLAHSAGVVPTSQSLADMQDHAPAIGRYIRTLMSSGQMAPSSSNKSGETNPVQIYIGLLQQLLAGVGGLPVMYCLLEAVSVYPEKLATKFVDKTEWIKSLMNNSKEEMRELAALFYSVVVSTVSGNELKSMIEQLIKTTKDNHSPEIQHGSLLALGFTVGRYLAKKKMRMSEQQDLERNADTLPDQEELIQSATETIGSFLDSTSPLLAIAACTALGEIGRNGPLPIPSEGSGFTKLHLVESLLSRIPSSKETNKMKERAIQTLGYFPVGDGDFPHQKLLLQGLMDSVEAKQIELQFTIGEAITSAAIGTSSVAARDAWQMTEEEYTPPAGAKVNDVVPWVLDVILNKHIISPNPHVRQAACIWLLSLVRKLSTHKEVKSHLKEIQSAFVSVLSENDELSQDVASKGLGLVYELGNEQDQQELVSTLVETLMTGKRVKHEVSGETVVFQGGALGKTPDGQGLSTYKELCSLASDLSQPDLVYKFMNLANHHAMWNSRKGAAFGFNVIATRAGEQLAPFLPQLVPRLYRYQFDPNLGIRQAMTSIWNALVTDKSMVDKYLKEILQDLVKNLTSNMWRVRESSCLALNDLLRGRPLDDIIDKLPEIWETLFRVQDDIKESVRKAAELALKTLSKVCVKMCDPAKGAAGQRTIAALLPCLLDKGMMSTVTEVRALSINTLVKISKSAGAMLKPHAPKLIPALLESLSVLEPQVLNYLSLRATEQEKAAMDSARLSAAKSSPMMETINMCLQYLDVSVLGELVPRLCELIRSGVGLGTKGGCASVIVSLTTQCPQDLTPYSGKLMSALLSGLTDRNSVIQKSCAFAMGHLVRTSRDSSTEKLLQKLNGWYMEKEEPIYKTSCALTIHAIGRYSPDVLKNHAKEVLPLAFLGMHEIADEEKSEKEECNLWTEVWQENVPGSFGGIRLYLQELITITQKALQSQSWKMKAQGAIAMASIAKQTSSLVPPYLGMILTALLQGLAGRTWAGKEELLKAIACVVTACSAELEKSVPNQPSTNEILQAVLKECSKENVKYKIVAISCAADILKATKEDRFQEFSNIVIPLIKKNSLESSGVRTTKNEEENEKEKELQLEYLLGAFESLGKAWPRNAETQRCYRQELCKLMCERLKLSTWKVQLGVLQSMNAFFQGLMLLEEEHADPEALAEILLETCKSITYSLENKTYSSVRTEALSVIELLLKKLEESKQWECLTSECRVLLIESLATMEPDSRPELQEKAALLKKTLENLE
# Sequence of UniProt O00148 (O00148 whole entry, looked up): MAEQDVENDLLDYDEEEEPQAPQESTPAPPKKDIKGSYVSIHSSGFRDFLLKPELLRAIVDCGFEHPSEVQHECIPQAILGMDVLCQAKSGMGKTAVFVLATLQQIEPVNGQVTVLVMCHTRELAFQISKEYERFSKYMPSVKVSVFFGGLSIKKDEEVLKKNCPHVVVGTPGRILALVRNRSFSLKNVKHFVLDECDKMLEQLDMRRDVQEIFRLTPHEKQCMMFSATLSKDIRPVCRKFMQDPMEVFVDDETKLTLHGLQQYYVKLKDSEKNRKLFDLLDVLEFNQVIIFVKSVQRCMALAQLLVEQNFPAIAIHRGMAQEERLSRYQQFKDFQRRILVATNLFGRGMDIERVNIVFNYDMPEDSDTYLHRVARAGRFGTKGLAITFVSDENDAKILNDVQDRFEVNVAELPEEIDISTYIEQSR
# Sequence of UniProt Q5QJE6 (Q5QJE6 whole entry, looked up): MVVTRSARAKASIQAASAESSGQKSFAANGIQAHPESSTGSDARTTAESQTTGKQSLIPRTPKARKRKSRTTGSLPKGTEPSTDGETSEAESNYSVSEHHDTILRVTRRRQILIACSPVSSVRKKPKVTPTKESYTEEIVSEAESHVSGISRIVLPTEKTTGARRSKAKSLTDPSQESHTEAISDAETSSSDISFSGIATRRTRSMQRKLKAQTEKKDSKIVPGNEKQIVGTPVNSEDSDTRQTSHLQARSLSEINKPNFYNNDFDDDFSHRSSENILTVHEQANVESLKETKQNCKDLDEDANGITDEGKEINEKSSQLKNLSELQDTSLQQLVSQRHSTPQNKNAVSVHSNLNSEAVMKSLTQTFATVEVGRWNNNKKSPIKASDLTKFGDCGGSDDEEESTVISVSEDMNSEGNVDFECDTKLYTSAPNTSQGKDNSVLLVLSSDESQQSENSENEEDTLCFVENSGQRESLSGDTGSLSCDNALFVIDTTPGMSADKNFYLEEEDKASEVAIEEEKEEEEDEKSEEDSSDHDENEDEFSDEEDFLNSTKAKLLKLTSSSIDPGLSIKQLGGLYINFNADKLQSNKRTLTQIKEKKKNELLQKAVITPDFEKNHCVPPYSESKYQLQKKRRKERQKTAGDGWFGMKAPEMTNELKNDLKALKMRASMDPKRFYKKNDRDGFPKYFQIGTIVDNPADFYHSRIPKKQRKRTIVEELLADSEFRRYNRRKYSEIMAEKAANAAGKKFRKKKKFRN
# Sequence of UniProt Q15910 (Q15910 whole entry, looked up): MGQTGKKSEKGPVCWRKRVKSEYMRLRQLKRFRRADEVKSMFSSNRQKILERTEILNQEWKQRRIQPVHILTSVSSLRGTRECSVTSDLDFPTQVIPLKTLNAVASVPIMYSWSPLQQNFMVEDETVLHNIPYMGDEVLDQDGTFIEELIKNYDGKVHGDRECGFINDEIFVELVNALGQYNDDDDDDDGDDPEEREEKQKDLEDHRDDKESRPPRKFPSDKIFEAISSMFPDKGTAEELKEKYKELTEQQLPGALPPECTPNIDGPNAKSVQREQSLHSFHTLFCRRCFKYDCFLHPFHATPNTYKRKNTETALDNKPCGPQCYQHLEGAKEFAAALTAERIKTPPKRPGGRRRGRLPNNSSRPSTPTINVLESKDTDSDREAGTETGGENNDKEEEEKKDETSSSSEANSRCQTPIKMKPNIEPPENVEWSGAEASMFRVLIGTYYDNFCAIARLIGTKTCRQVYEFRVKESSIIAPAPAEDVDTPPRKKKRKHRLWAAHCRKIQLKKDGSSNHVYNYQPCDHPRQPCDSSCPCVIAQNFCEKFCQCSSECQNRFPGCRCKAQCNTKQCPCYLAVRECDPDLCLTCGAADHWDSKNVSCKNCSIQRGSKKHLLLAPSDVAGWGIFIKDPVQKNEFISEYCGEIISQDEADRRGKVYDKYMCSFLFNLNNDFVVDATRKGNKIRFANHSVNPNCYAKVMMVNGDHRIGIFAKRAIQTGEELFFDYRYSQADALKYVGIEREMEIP
# Sequence of UniProt Q9NWS6 (Q9NWS6 whole entry, looked up): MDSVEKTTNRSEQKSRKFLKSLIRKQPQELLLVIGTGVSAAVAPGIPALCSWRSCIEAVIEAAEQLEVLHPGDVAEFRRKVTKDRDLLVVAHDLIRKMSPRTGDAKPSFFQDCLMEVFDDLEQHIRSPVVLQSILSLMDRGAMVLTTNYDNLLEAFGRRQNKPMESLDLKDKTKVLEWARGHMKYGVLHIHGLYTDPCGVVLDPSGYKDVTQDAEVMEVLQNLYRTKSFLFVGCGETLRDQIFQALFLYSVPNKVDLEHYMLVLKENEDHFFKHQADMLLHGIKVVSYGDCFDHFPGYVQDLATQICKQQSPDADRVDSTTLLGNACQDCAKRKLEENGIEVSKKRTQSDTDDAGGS
# Sequence of UniProt Q9NYP7 (Q9NYP7 whole entry, looked up): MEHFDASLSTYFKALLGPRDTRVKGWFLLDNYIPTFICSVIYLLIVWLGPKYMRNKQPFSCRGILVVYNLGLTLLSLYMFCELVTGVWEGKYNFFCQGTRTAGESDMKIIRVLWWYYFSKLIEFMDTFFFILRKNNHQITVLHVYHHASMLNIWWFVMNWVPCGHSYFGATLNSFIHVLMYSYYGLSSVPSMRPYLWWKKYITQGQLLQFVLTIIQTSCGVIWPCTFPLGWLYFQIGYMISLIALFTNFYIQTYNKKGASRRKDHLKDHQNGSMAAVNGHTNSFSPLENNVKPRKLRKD
# Sequence of UniProt P25774 (P25774 whole entry, looked up): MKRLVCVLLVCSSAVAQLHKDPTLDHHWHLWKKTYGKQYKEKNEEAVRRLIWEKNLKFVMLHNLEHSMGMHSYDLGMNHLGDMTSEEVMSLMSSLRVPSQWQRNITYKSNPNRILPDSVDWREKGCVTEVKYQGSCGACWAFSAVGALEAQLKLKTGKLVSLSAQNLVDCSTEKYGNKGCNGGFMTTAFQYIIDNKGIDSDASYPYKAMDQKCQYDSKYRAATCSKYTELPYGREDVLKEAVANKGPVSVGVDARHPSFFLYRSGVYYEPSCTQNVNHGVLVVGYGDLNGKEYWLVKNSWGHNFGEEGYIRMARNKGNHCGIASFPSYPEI
# Sequence of UniProt Q8NBI2 (Q8NBI2 whole entry, looked up): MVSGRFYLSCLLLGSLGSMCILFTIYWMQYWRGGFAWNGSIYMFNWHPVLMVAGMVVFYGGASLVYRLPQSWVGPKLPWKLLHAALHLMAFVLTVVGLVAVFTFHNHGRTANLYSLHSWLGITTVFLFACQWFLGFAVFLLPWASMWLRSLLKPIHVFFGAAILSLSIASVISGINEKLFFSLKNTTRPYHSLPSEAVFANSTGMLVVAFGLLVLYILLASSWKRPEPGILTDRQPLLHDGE
Target,log2 fold change [1],log2 fold change [2],log2 fold change [3],log2 fold change [4],log2 fold change [5],log2 fold change [6],log2 fold change [7],log2 fold change [8],log2 fold change [9],log2 fold change [10]
CTSS (UniProt P25774),0.478 (active),0.051,-0.039,-0.084,0.074,0.258,0.134,-0.074,-0.012,–
DNAJB1 (UniProt P25685),-0.003,-0.03,-0.094,-0.001,-0.05,-0.025,-0.033,-0.009,-0.017,-0.011
EZH2 isoform 2 (UniProt Q15910),-0.043,0.001,-0.18,0.119,-0.207,–,0.217,–,-0.302,0.011
ELF1 (UniProt P32519),0.02,-0.027,-0.101,0.075,–,-0.301,-0.03,0.018,–,0.013
FAM83D (UniProt Q9H4H8),-0.014,-0.055,-0.088,-0.002,-0.074,0.078,0.03,0.071,-0.023,-0.004
FAM160B1 (UniProt Q5W0V3),-0.003,-0.071,-0.138,0,-0.01,-0.036,-0.007,-0.015,0.072,-0.011
DNAH5 (UniProt Q8TE73),0.058,0.017,0.044,0.058,0.015,-0.071,-0.099,-0.006,-0.072,-0.057
EDEM2 (UniProt Q9BV94),-0.23,-0.05,-0.028,0.022,0.036,–,0.079,–,0.105,-0.016
DDX39A (UniProt O00148),0.018,-0.149,-0.061,0.007,-0.213,0.111,-0.041,-0.016,-0.032,-0.143
EIF4G3 isoform 3 (UniProt O43432),-0.076,-0.038,-0.018,-0.016,0.04,0.519,-0.056,0.031,-0.025,-0.019
ERCC2 (UniProt P18074),-0.016,-0.035,-0.062,0.051,-0.094,-0.013,-0.027,0.177,-0.005,-0.01
DNTTIP2 (UniProt Q5QJE6),-0.038,-0.104,-0.007,0.145,-0.131,0.171,0.03,0.067,0.121,0.011
ELOVL5 isoform 2 (UniProt Q9NYP7),-0.037,-0.084,-0.021,-0.085,-0.016,-0.026,-0.135,0.132,-0.048,-0.032
DNAJC24 (UniProt Q6P3W2),0.185,-0.081,-0.038,-0.094,0.116,0.059,-0.351 (active),0.038,0.099,-0.033
DYNC1I2 isoform 5 (UniProt Q13409),0.012,0.021,-0.033,0.003,0.001,-0.006,-0.005,-0.014,0.028,0.012
ECPAS (UniProt Q5VYK3),-0.055,-0.124,-0.033,0.038,-0.06,0.09,0.027,0.122,-0.045,0.012

Target,log2 fold change [1],log2 fold change [2],log2 fold change [3],log2 fold change [4],log2 fold change [5],log2 fold change [6],log2 fold change [7],log2 fold change [8],log2 fold change [9],log2 fold change [10]
CWF19L2 (UniProt Q2TBE0),-0.089,-0.15,0.081,-0.079,–,0.102,-0.014,-0.002,–,-0.034
FAM118A (UniProt Q9NWS6),-0.138,-0.135,-0.168,0.029,-0.179,0.29,0.068,-0.172,-0.079,–
CYB561A3 isoform 2 (UniProt Q8NBI2),0.019,0.001,-0.043,0.047,–,0.395 (active),-0.068,-0.014,–,0.025
DCP2 (UniProt Q8IU60),-0.053,-0.267,-0.047,0.013,0.098,–,-0.153,–,0.081,–
DOCK8 (UniProt Q8NF50),-0.241,-0.398,0.149,0.166,0.242,0.044,-0.06,-0.079,-0.154,-0.163
CTSB (UniProt P07858),0.05,0.064,0,0.002,-0.014,-0.073,-0.009,0.013,-0.008,0.052
DTWD1 (UniProt Q8N5C7),0.007,-0.02,-0.122,-0.014,-0.03,0.011,0.152,0.051,-0.143,0.007
EMD (UniProt P50402),0.011,0.063,-0.043,-0.028,-0.027,0.008,-0.064,-0.056,0.032,-0.046
FAM193B (UniProt Q96PV7),-0.289,0.06,-0.32,-0.007,0.231,0.19,0.096,0.162,0.044,–
EEF1A1 (UniProt P68104),0.093,-0.082,-0.885 (active),-0.096,-0.079,0.146,0.102,-0.009,-0.059,0.007
EDC3 (UniProt Q96F86),-0.041,-0.304,-0.021,0.053,-0.04,0.015,-0.237,0.048,0.005,-0.021
FAM177A1 isoform 2 (UniProt Q8N128),0.092,-0.021,-0.011,0.045,-0.054,0.001,-0.042,-0.029,-0.065,-0.094
ELOVL7 (UniProt A1L3X0),-0.018,–,-0.101,-0.002,–,–,-0.093,–,–,-0.112
DDB1 isoform 2 (UniProt Q16531),–,0.053,–,–,–,-0.067,–,-0.041,–,–
F2RL3 (UniProt Q96RI0),0.04,–,0.004,0.082,0.009,–,0.005,–,0.008,-0.051
